ALDH1A1 inh: ALDH1A1 (human) enzyme inhibition; P00352; 7.3% of 220,000 active; Potency, µM (titrated, usually from 75.3 µM), most hits filed as inhibitors; Purified ALDH1A1, NADH fluorescence, propionaldehyde substrate; AID 1030
KDM4E inh: inhibitors of human JMJD2E histone demethylase; B2RXH2; AID 2147; JMJD2E catalytic domain, FDH-coupled NADH fluorescence (FDH is formaldehyde dehydrogenase); 1.6% of 230,000 active; Potency, µM (series often up to 57.1 µM), usual class: inhibitors; further: nearly all actives have a fitted effect of over 50% in size
Target sequence (B2RXH2 1-337 limits assumed): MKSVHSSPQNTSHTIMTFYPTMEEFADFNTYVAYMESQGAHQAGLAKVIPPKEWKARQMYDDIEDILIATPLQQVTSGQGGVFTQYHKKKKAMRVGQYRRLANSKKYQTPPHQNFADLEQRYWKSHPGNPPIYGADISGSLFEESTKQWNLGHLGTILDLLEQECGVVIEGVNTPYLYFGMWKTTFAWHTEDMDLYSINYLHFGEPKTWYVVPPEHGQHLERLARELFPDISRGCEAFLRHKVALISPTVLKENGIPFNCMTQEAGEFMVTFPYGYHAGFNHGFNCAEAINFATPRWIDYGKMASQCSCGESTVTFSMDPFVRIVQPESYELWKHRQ
NPSR antagonist: neuropeptide S receptor (human) antagonism, cAMP | Q6W5P4 | CHO-NPSR cells, cAMP TR-FRET, antagonist mode | Potency, µM (doses to about 38.3 µM), hits mostly inhibitors | 1% of 220,000 active | AID 1461; active means well fitted curve in the direction sought with a large enough effect; inconclusive means small, poorly fitted or top-dose-only effect, or another doubt; inactive means no such curve, though single readings can be large; an effect the other way counts as inactive or inconclusive; further: nearly all actives have a fitted effect of over 50% in size
Target sequence (Q6W5P4 whole entry, looked up): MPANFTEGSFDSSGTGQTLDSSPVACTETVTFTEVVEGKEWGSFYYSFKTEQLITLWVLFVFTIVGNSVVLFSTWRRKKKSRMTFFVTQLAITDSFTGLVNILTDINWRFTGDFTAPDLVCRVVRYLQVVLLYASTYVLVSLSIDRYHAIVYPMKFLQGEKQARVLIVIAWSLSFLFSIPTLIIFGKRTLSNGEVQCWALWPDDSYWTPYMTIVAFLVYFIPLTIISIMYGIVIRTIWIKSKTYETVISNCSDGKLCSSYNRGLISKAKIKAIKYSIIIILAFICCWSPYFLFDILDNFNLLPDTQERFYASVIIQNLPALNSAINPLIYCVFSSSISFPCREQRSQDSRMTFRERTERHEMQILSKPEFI
GoLoco inh red: inhibitors of human Gai1-RGS12 GoLoco interaction (red fluorophore); 0.44% of 230,000 active; Gai1:RGS12 GoLoco peptide FP, rhodamine, 10 min; P63096; Potency, µM (titrated, usually from 61.6 µM), usual class: inhibitors; active means well fitted inhibition curve with a large enough effect, not every such curve was filed as active; inactive means no such curve, though single readings can be large or run the other way; further: nearly all actives have a fitted effect of over 30% in size
Sfp inh: blocks B. subtilis Sfp PPTase activity | Potency, µM, hits mostly inhibitors | 3.5% of 310,000 active | Q9F4F7 | AID 1490 | Biochemical Sfp PPTase activity, qHTS; active means well fitted curve in the direction sought with a large enough effect; inconclusive means small, poorly fitted or top-dose-only effect, or another doubt; inactive means no such curve, though single readings can be large; an effect the other way counts as inactive or inconclusive;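 further: the enzyme is Sfp with the accession as filed and its product quenches rhodamine fluorescence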
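Fluorescence-quenching assay with 15 nM Sfp, 5 uM rhodamine-CoA and 12.5 uM BHQ-2-labelled ybbR peptide in pH 7.6 Hepes/MgCl2 buffer. Enzyme was pre-incubated with compound for 15 min at room temperature. Rate was taken from the 30-min fluorescence change (525/598 nm).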
Coupling enz: counter-screen for Giardia aldolase inhibitors: coupling enzyme system. coupling enzyme system counterscreen, AmpLite Red fluorescence. activity change, negative = inhibition, % at 58.2 µM, hits read low. 0.67% of 290,000 active; in the data active means activity change below about -30%
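Counterscreen lacking aldolase: glyceraldehyde-3-phosphate coupling-enzyme reagent preincubated 10 min at RT with compound (at 57.5 uM final), then substrate/coupling system with AmpLite Red added; fluorescence read at 525/598 nm after 20 min RT.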
A number is an active result; - = inactive; ? = inconclusive; . = no result given; [ ] = dose if it differs, or a comment. Most compounds without a hit are left out; they make up all but 8.5% or so of the library. Unless noted, the call rests on the fitted dose curve; in most records, active means well fitted inhibition curve with a large enough effect (not every such curve was filed as active); inconclusive means small, poorly fitted or top-dose-only effect, or another doubt; inactive means no such curve, though single readings can be large or run the other way.

SMILES	ALDH1A1 inh	KDM4E inh	NPSR antagonist	GoLoco inh red	Sfp inh	Coupling enz
COc1ccc(-n2c(C)cc(C(=O)CN3CCCCC3)c2C)cc1	-	-	-	-	-	-
CC(NC(=O)/C(=C\c1cccc([N+](=O)[O-])c1)NC(=O)c1ccco1)C(=O)O (stereo not given)	6.31µM	-	-	-	79.4µM	-
O=c1cc(O)sc2ccccc12	?	-	-	-	-	-
COc1ccccc1NS(=O)(=O)c1ccc(O)c(NC(=S)NCC2CCCO2)c1 (stereo not given)	5.6µM	-	-	-	25µM	-
Cc1cc(OCC(O)CN2CCN(c3ccccn3)CC2)cc(C)c1Cl (stereo not given)	.	.	.	.	-	-
CCN1CCN(C(=S)c2ccc(OCC(=O)NCc3ccccc3)cc2)CC1	?	-	-	-	22.4µM	-
CCCc1[nH]nc2c1C(/C(C)=C/c1ccccc1)C(C#N)=C(N)O2 (stereo not given)	14µM	-	-	-	-	-
COc1ccc(C(C)=O)cc1CSc1nc2cc(Cl)ccc2o1	25.1µM	-	?	-	-	-
COc1ccc(CCNC(=O)C2CC(=O)N(c3ccc(C)cc3)C2)cc1OC (stereo not given)	.	.	.	.	-	-
COCCCNC(=S)N1CCC(C(=O)c2ccc(Cl)cc2)CC1	.	.	.	.	-	-
COCCn1c(C)c(C)c(S(=O)(=O)c2ccccc2)c1N	.	.	.	.	-	-
COc1cc2c(cc1OC)CN(C(=O)CSc1nc(C)cc(C)c1C#N)CC2	?	-	-	-	-	-
C=CCN1CC(C(=O)N2CCC(Cc3ccc(Cl)cc3)(C(=O)OCC)CC2)CC1=O (stereo not given)	.	-	-	-	-	-
CC(C)NS(=O)(=O)c1ccc(NC(=S)NC(=O)c2ccc(-c3ccccc3)cc2)cc1	11µM	-	-	-	-	-
Cc1ccc(C(=O)O)cc1NC(=S)NC(=O)c1ccc(COc2ccccc2)cc1	.	.	.	.	50µM	.
Clc1ccccc1C(c1ccccc1)(c1ccccc1)n1ccnc1	-	-	5µM	-	-	-
CCc1ccc(-c2cc(C)no2)cc1S(=O)(=O)N1CCN(C(=O)c2ccco2)CC1	.	.	.	.	-	-
Cn1c(N)c(C(=O)COC(=O)c2cc(-c3ccco3)nc3ccccc23)c(=O)n(C)c1=O	?	?	-	-	13µM	-
C1CCC2(CC1)C1=C(CCCC1)Nc1nnnn12	28.2µM	-	-	-	-	-
C#CCSC1=C(C#N)C(c2cccs2)C(C(=O)OCC)=C(C)N1 (stereo not given)	25µM	?	-	-	28µM	-
Cc1cc2c(cc1S(=O)(=O)Nc1cccc(F)c1)n(C)c(=O)c(=O)n2C	.	.	.	.	-	-
Cc1nc2ccc(NC(=S)NC3CCCCC3)cc2nc1C	-	-	-	-	-	-35
Cc1cccc(OCCOc2ccccc2C=C(C#N)C#N)c1	7.1µM	-	-	-	-	-
CCOc1cc(NS(=O)(=O)c2ccc(NC(C)=O)cc2)c(OCC)cc1NC(=O)c1cccs1	-	-	-	-	-	-
CN(C)c1ncc2nc(-c3ccc(Cl)cc3)c(=O)n(-c3ccccc3)c2n1	?	.	.	-	-	-
SMILES	ALDH1A1 inh	KDM4E inh	NPSR antagonist	GoLoco inh red	Sfp inh	Coupling enz
CC1CCCN(c2ncnc3c2cnn3-c2ccc(Cl)cc2)C1 (stereo not given)	.	?	-	-	-	-
O=C1/C(=C/c2ccccn2)COc2ccccc21	-	-	-	-	-	-
COC(=O)c1sc2nc3c(cc2c1N)CCCC3	?	?	-	-	-	-
Cc1ccc(C2C(C#N)=C(N)Oc3n[nH]c(-c4cccs4)c32)cc1 (stereo not given)	-	7.1µM	-	-	-	-
CCOc1cc(S(=O)(=O)N2CCN(CC)CC2)ccc1Cl	-	-	-	-	-	-
Cc1ccc2nsnc2c1S(=O)(=O)Nc1cccc2nsnc12	?	-	-	-	-	-34.0
COc1c(C=O)c(=O)[nH]c2c(OC)cccc12	?	-	.	-	-	-
Cc1ccc(C)c(OCC(=O)Nc2ccc(C(=O)O)cc2NC(=O)COc2cc(C)ccc2C)c1	.	.	.	.	-	-
CCOC(=O)c1cccc(NC(=O)c2cccs2)c1	-	-	-	-	-	-
COC(=O)c1c(-c2ccc(OC)c(OC)c2)csc1N	3.98µM	-	-	-	-	-
Clc1nnc(NN=C2CCCC2)c2ccccc12	2.8µM	?	-	-	50µM	-
C[Si](C)(C)Cl	22.4µM	.	.	-	.	.
CCN(CC)CCOC(c1ccccc1)c1ccc(C)cc1 (stereo not given)	-	-	-	-	-	-
COC(=O)c1ccccc1NC(=O)Cn1cnc2ccc(S(=O)(=O)N3CCC(C)CC3)cc2c1=O	-	-	-	-	89µM	-
Cc1cc(C)cc(Nc2cc(=O)n(C3CCCCC3)c(=O)[nH]2)c1	0.45µM	-	-	-	-	-
CCCCC(=O)NC(=S)NNC(=O)CCc1ccccc1	.	?	-	-	-	-
CC1(C)CC(=O)C2=C(C1)OC(N)=C(C#N)C2c1ccsc1 (stereo not given)	25.1µM	-	-	-	-	-
O=C(CCCSc1nc2ccccc2s1)NCc1ccc2c(c1)OCO2	3.5µM	-	-	-	-	-
O=c1c2c(-c3cccs3)csc2ncn1-c1ccccc1	?	?	-	-	-	-
CC1CCN(CCCn2c(=S)[nH]c3c(sc4ccccc43)c2=O)CC1	?	-	-	-	-	-
N#CC(=NCc1cccnc1)C1=C(O)c2ccccc2C1=O	.	-	-[7.67 µM]	-	-	-
CC(=O)/C(=C/c1ccccc1)C(=O)Nc1ccccc1C	-	-	-	-	-	-
Cc1cccc(C)c1OCc1cc(C(=O)N(Cc2nccn2C)C(C)C)no1	.	.	.	.	-	-
Cc1ccc(NC(=O)C2CC(=O)N/C(=N/N=C/c3ccco3)S2)cc1C (stereo not given)	-	-	-	-	-	-
CC1CN(CCOc2ccccc2C(C)C)CC(C)O1 (stereo not given)	.	.	.	.	?	-
SMILES	ALDH1A1 inh	KDM4E inh	NPSR antagonist	GoLoco inh red	Sfp inh	Coupling enz
Nc1cccn2c(-c3ccc(Cl)c(Cl)c3)cnc12	25µM	20µM	-	-	-	-
C=CCOc1ccc(C2NC(=S)NC3=C2CCc2ccccc23)cc1 (stereo not given)	1µM	-	-	-	-	-
O=C(N/C(=C\c1ccco1)C(=O)N1CCCC(CO)C1)c1ccccc1 (stereo not given)	.	.	.	.	-	-
O=c1nc2n(c3sc4c(c13)CCCC4)C(CBr)CS2 (stereo not given)	12.6µM	-	-	-	-	-
Cc1ccc(C(=O)N2CCN(c3ccc(NC(=S)NC(=O)c4cccs4)cc3)CC2)cc1	14µM	-	-	-	-	-
COCc1cc(=O)[nH]c(SCC(=O)c2ccccc2)n1	-	-	-	-	-	-
CCN1CCN(CC(=O)Nc2ccc(Cl)c(S(=O)(=O)N(C)C)c2)CC1	3.5µM	-	-	-	40µM	-
CCOC(=O)C1(Cc2ccc(OC)cc2)CCN(C(=O)[C@@H]2CCCN2C(C)=O)CC1	.	-	-	-	-	-

Source: PubChem BioAssay
